Holding throughout (test): DAPPL (digital affinity profiling via proximity ligation, sequencing); 10 mM Tris-HCl pH 7.5, 50 mM NaCl, 1 mM DTT, 4% glycerol, room temperature, 30 min; GST-TFs on glutathione beads, 16-mer random dsDNA library, 0.1% formaldehyde crosslink after washing; high values mean tight binding
Common to all, as to conditions: protein: recombinant; tags: N-terminal GST; dsDNA, one strand shown

The target of one assay is T1, FLI1 (Homo sapiens, UniProt Q01543 1-452).
T1 sequence: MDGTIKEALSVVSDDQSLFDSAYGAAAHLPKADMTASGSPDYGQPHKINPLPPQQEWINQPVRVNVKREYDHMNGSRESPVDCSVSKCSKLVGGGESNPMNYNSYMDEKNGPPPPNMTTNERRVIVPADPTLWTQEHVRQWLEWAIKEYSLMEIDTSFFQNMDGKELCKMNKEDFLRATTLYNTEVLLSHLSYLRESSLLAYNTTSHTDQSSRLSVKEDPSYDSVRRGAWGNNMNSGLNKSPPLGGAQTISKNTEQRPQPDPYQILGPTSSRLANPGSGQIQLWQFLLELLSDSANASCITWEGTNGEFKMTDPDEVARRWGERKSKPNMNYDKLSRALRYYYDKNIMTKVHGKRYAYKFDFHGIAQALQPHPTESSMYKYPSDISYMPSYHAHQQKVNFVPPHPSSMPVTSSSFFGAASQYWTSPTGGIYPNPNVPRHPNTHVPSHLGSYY
The procedure, abridged:
(§1)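 Pools of DNA-barcoded human transcription factors, expressed in yeast as GST fusions on glutathione beads and combined with a tag-only sample, were incubated with 200 nmole of a 16-mer random double-stranded DNA library. Incubation took 30 min at room temperature in Tris/NaCl/DTT/glycerol buffer and was followed by washing, 0.1% formaldehyde crosslinking, proximity ligation (BsaI/T4 ligase, 1 h, 37 °C), PCR amplification and sequencing on an Illumina NextSeq500. Binding signal is the ratio of a hexamer's read frequency for a factor to its frequency for the tag-only sample.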

A further assay addresses T2, ELK1 (Homo sapiens, UniProt P19419 1-428).
T2 sequence: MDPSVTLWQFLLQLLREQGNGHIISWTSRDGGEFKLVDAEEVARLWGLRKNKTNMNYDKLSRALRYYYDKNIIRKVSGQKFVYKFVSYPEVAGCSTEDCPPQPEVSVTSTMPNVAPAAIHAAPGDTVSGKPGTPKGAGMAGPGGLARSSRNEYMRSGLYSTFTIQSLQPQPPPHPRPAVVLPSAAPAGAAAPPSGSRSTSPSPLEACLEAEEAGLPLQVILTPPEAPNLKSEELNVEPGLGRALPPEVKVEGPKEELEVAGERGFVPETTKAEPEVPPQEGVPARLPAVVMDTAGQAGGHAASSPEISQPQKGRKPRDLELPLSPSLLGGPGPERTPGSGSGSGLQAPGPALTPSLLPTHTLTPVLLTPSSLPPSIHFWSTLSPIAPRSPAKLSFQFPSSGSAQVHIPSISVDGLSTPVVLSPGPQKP
The procedure, abridged: as §1

Another assay has as its target T3, GABPA (Homo sapiens, UniProt Q06546 1-454).
T3 sequence: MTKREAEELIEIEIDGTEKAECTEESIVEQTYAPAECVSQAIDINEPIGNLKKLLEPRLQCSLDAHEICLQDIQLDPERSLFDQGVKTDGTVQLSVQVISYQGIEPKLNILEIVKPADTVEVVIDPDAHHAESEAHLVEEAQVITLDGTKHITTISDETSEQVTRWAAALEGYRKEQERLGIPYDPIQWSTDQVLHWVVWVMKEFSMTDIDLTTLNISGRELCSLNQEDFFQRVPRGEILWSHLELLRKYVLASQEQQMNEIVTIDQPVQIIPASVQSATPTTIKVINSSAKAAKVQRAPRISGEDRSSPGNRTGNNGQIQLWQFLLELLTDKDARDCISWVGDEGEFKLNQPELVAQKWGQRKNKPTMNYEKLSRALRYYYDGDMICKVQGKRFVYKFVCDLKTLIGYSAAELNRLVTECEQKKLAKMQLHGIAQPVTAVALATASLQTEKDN
The procedure, abridged:
as §1

For a further assay, the target named is T4, ERG (Homo sapiens, UniProt P11308 1-479).
T4 sequence: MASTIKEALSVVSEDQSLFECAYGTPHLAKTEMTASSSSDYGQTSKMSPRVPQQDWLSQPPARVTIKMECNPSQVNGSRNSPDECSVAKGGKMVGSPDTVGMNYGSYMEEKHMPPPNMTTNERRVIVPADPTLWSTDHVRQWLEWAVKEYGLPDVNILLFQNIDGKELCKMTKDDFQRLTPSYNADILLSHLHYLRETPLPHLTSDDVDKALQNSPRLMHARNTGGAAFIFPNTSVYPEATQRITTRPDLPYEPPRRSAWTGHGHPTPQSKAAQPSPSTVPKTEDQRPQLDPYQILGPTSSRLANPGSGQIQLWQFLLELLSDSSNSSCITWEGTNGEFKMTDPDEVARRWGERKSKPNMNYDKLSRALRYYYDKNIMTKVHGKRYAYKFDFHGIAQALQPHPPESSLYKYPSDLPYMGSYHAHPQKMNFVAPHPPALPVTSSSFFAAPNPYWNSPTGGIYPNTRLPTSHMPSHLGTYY
The procedure, abridged: as §1

The next assay concerns the target ELF1 (Homo sapiens, UniProt P32519 1-619). The method, boiled down:
as §1

In the next assay the target is T5, EHF (Homo sapiens, UniProt Q9NZC4 1-300).
T5 sequence: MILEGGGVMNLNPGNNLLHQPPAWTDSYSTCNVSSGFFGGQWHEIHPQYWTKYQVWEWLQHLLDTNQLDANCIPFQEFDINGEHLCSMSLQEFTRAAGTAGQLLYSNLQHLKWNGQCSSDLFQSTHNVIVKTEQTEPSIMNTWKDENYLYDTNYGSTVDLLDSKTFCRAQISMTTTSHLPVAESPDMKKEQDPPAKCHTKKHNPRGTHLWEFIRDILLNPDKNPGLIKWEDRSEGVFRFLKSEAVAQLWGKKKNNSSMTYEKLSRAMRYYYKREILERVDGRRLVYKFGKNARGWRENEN
The procedure, abridged:
as §1

The target of another assay is SPI1 (Homo sapiens, UniProt P17947 1-270). The method, boiled down:
as §1

The target of a further assay is T6, FEV (Homo sapiens, UniProt Q99581 1-238).
T6 sequence: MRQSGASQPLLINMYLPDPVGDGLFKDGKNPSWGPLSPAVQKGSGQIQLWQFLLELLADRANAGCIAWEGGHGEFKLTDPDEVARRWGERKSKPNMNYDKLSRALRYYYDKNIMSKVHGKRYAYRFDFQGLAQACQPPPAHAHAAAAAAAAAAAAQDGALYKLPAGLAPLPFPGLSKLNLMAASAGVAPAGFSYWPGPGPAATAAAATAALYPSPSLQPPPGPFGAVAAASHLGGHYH
The method, boiled down:
as §1

The target in the next assay is ETV5 (Homo sapiens, UniProt P41161 1-510). The procedure, abridged:
as §1

A further assay addresses T7, SPIC (Homo sapiens, UniProt Q8N5J4 1-248).
T7 sequence: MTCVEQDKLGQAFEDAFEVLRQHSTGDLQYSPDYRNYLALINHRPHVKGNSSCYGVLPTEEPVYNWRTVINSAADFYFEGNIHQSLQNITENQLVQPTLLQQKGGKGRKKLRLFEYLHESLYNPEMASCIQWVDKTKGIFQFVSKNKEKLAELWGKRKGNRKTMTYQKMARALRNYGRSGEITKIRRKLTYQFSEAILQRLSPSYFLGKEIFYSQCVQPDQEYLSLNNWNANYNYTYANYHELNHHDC
The procedure, abridged:
as §1

In another assay the target is ELF4 (Homo sapiens, UniProt Q99607 1-663). The method, boiled down:
as §1

The next assay has as its target T8, ERF (Homo sapiens, UniProt P50548 1-548).
T8 sequence: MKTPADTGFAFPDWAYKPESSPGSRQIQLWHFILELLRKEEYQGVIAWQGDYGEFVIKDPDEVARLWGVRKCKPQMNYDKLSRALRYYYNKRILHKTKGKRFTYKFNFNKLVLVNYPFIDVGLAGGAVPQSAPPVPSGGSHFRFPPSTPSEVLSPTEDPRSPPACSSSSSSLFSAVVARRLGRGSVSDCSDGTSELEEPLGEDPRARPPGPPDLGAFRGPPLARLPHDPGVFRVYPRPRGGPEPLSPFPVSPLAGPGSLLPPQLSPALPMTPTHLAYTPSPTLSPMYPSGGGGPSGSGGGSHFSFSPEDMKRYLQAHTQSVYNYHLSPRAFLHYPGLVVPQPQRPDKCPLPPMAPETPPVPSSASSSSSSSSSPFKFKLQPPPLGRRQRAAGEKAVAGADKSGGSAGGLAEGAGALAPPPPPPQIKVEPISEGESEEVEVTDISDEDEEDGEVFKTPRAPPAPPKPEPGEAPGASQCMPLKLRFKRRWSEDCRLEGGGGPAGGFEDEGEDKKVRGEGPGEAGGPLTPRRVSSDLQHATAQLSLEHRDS
The procedure, abridged:
as §1

For a further assay, the target named is T9, ETS2 (Homo sapiens, UniProt P15036 1-469).
T9 sequence: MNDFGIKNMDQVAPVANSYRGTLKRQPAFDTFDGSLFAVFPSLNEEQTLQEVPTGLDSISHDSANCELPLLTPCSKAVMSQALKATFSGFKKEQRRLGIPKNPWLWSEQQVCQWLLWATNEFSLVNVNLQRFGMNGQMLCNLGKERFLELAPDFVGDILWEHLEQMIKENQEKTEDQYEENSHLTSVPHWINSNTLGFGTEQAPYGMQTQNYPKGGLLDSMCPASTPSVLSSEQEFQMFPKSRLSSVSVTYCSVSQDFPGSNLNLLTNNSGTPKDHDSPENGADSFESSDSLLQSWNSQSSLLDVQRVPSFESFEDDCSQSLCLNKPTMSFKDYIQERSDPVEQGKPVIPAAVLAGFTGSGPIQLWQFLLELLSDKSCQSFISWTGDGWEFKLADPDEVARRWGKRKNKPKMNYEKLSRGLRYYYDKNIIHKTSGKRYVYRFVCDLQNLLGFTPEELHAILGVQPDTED
The method, boiled down: as §1

The target in a further assay is T10, SPDEF (Homo sapiens, UniProt O95238 1-335).
T10 sequence: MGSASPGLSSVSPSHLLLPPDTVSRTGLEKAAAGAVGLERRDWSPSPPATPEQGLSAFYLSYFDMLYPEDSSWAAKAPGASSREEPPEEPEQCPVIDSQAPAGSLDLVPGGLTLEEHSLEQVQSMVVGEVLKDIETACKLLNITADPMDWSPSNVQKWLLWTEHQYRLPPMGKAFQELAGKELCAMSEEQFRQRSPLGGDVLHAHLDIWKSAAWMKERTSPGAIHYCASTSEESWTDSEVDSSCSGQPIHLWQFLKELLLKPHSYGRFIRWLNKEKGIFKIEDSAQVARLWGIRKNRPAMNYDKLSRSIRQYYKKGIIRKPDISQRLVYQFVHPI
The method, boiled down:
as §1

The target of the next assay is T11, ELF5 (Homo sapiens, UniProt Q9UKW6-2 1-255).
T11 sequence: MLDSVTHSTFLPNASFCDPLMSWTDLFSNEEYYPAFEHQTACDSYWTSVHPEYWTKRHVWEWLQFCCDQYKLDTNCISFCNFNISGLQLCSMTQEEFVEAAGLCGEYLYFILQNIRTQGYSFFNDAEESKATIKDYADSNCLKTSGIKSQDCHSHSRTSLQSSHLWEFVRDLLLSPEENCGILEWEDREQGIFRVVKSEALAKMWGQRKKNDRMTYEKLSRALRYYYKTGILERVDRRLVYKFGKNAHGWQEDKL
The procedure, abridged:
as §1

A further assay addresses T12, ETV3 (Homo sapiens, UniProt P41162-2 1-143).
T12 sequence: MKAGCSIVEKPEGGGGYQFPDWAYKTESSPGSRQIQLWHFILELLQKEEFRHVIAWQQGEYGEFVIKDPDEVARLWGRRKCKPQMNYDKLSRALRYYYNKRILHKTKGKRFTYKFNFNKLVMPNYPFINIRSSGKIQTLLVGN
The method, boiled down: as §1

A further assay concerns the target ETV6 (Homo sapiens, UniProt P41212 1-452). The procedure, abridged: as §1

Sequence of ELF4 (Q99607 whole entry): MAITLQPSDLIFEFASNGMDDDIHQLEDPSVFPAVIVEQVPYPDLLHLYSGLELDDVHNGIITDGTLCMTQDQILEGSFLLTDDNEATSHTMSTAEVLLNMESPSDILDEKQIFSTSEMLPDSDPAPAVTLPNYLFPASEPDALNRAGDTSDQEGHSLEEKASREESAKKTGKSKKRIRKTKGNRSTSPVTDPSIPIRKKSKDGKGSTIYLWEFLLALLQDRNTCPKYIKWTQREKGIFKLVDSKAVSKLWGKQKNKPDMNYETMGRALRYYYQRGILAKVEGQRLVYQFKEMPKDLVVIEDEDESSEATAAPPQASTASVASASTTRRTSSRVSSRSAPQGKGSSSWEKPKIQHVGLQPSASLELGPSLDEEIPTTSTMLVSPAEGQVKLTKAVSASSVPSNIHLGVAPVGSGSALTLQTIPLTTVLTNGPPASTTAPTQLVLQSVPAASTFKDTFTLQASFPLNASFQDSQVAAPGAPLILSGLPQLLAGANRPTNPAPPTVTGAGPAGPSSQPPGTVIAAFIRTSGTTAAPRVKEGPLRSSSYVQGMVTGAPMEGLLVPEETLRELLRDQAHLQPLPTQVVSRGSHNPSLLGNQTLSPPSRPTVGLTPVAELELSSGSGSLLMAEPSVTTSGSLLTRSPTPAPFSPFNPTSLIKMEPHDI
Sequence of ETV6 (P41212 whole entry): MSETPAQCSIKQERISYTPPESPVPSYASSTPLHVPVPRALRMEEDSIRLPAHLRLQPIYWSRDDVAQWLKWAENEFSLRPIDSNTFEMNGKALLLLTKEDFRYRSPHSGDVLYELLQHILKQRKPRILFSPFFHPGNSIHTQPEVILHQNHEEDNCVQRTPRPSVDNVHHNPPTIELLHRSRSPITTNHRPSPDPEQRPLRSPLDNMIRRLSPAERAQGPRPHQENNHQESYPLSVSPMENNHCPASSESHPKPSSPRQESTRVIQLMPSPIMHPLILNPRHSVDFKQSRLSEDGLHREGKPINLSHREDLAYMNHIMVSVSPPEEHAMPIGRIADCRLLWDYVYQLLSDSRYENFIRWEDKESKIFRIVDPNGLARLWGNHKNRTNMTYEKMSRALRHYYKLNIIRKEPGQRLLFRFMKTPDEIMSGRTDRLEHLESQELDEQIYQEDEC
Sequence of ELF1 (P32519 whole entry): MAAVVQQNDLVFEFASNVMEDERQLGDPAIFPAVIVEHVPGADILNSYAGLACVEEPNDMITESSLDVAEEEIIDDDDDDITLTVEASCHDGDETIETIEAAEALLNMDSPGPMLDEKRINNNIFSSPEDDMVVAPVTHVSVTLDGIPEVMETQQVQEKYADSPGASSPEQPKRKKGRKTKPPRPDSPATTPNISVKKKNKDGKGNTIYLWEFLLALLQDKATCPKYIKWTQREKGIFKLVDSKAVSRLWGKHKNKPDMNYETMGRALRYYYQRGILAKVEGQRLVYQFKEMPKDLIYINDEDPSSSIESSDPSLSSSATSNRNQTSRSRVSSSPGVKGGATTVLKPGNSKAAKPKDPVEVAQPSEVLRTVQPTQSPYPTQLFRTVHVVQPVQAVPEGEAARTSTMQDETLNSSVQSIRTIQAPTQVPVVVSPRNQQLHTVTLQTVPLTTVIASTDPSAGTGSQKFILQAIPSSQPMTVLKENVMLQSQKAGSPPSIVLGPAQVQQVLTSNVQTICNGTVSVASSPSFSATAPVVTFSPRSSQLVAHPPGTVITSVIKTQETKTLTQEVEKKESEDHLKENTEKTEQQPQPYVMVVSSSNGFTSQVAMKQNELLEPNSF
Sequence of ETV5 (P41161 whole entry): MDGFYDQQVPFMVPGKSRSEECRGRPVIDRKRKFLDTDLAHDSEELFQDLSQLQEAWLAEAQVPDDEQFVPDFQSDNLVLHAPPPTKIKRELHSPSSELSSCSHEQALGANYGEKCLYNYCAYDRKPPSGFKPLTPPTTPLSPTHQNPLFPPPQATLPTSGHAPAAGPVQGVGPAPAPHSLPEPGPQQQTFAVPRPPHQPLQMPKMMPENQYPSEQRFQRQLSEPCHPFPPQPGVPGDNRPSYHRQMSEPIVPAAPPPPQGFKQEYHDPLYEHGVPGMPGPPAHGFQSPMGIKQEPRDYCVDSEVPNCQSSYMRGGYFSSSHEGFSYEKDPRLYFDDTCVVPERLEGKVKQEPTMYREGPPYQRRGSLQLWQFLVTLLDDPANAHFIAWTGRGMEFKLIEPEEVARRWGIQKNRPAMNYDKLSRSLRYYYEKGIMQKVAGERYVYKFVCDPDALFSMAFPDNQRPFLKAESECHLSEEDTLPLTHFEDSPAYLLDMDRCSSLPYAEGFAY

With CCATGC, the binding signal with FLI1 is 1.04 fold enrichment (6-mer frequency, TF over GST control); in the assay with ELK1, 1.1 fold enrichment (6-mer frequency, TF over GST control); in the assay with GABPA, 1.09 fold enrichment (6-mer frequency, TF over GST control); with ERG, 1.09 fold enrichment (6-mer frequency, TF over GST control); with ELF1, 1.13 fold enrichment (6-mer frequency, TF over GST control); in the assay with EHF it was 1.15 fold enrichment (6-mer frequency, TF over GST control). For the same sequence, the binding signal was 1.01 fold enrichment (6-mer frequency, TF over GST control) with SPI1; 1.1 fold enrichment (6-mer frequency, TF over GST control) with FEV; 1.11 fold enrichment (6-mer frequency, TF over GST control) with ETV5; 1 fold enrichment (6-mer frequency, TF over GST control) with SPIC; 1.08 fold enrichment (6-mer frequency, TF over GST control) with ELF4; 1.01 fold enrichment (6-mer frequency, TF over GST control) with ERF. Also, the binding signal was 1.03 fold enrichment (6-mer frequency, TF over GST control) in the assay with ETS2; 1.06 fold enrichment (6-mer frequency, TF over GST control) with SPDEF; 1.03 fold enrichment (6-mer frequency, TF over GST control) with ELF5; 1.12 fold enrichment (6-mer frequency, TF over GST control) with ETV3; 1.12 fold enrichment (6-mer frequency, TF over GST control) with ETV6.

The record behind these values is article PMC7862700, “An all-to-all approach to the identification of sequence-specific readers for epigenetic DNA modifications on cytosine”.
